For assay [1] the following is noted: Ebola virus entry assay, green fluorescence channel.
For assay [2] the following is noted: Ebola virus entry assay, blue channel fluorescence.
For assay [3] the following is noted: Ebola virus entry assay, green fluorescence channel. The source holds these as a separate data set.
The conditions of assay [4]: Ebola virus entry assay, ratio channel readout.
The conditions of assay [5]: Ebola virus entry assay, blue channel fluorescence. The source holds these as a separate data set.
The conditions of assay [6]: Ebola virus entry assay, ratio channel.
For assay [7] the following is noted: Ebola virus entry assay, green channel fluorescence.
The conditions of assay [8]: Ebola virus entry assay, blue channel fluorescence. The source holds these as a separate data set.
The conditions of assay [9]: Ebola virus entry assay, reporter ratio channel; AC50: Channel type: primary unless noted; outcome: Channel type: primary unless noted.
For assay [10] the following is noted: Ebola virus entry assay, blue channel (ratio component).
For assay [11] the following is noted: Ebola virus entry reporter assay, green channel fluorescence.
For assay [12] the following is noted: Ebola virus entry cell assay, ratio channel.
A short description of assay [13]: Immunotoxin (HA22) sensitization/mitigation study. Vehicle arm (PBS) (AID 1159510). Note: potency is the fitted concentration of half-maximal effect. The settings on record: cancer cells viability with PBS vehicle (HA22 study); series mostly up to 46.1 µM.
The nature of assay [14]: Immunotoxin (SS1P) sensitization/mitigation study. Vehicle arm (DMEM) (AID 1159513). Note: potency is the fitted concentration of half-maximal effect. The settings on record: cell viability with vehicle (DMEM); series mostly up to 46.1 µM.

A number with no mark means an inactive call. For some assays here: Results with a measured potency or affinity are listed apart. Active and inactive are the calls of the source.
Throughout, for efficacy: 0% is about no effect.

For the compound `CN/C(=C\[N+](=O)[O-])NCCSCc1ccc(CN(C)C)o1`, the efficacy in assay [1] is -12.5%. For the same compound, the result in assay [2], in assay [3], in assay [4], in assay [5], in assay [6] and in assay [7] was inactive. The result in assay [8], in assay [9], in assay [10], in [11] and in assay [12] was inactive.

With `N[C@@H](C(=O)N[C@@H]1C(=O)N2C(C(=O)O)=C(Cl)CS[C@H]12)c1ccccc1`, the efficacy in assay [1] was 26%. The compound was called inactive in assay [2], in assay [3], in [4], in assay [5], in assay [6] and in assay [7]. The call in assay [8], in assay [9], in assay [10], in assay [11] and in assay [12] was inactive.

In the case of `O=C(O)CCNC(=O)c1ccc(N=Nc2ccc(O)c(C(=O)O)c2)cc1`, the efficacy in assay [1] was -11.9%. The call in assay [2], in [3], in assay [4], in assay [5], in assay [6] and in assay [7] was inactive. For the same compound, the compound was classed as inactive in assay [8], in [9], in [10], in assay [11] and in assay [12].

For `CCOc1ccccc1OCCN[C@H](C)Cc1ccc(OC)c(S(N)(=O)=O)c1`, the efficacy in [1] is -10.5%. Further, the compound was called inactive in [2], in assay [3], in assay [4], in assay [5], in assay [6] and in assay [7]. For the same compound, the call in assay [8], in assay [9], in assay [10], in [11] and in assay [12] was inactive.

In the case of `CCC1(c2ccccc2)C(=O)NCNC1=O`, the efficacy in assay [1] was -13.6%. For the same compound, the result in [2], in [3], in assay [4], in assay [5], in assay [6] and in [7] was inactive. Moreover, the call in assay [8], in assay [9], in assay [10], in assay [11] and in [12] was inactive.

For the compound `Cc1cccc(Nc2ccccc2C(=O)O)c1C`, the efficacy in assay [1] is 32.2%. For the same compound, the compound was classed as inactive in assay [2], in assay [3], in assay [4], in [5], in assay [6] and in assay [7]. Further, the outcome in assay [8], in assay [9], in assay [10], in assay [11] and in assay [12] was inactive.

For `CC(C)Nc1cccnc1N1CCN(C(=O)c2cc3cc(NS(C)(=O)=O)ccc3[nH]2)CC1`, the efficacy in assay [1] is -26%. The outcome in assay [2], in assay [3], in [4], in assay [5], in assay [6] and in assay [7] was inactive. Moreover, the outcome in [8], in assay [9], in assay [10], in [11] and in [12] was inactive.

For the compound `CCCCNC(=O)NS(=O)(=O)c1ccc(C)cc1`, in assay [1], the efficacy was -19.2%. Further, the compound was classed as inactive in [2], in assay [3], in [4], in [5], in [6] and in [7]. The compound was classed as inactive in assay [8], in [9], in assay [10], in assay [11] and in assay [12].

As for `CO[C@@]12[C@H](COC(N)=O)C3=C(C(=O)C(C)=C(N)C3=O)N1C[C@@H]1N[C@@H]12`, the efficacy in [1] is 19.7%. The compound was called inactive in assay [2], in [3], in [4], in assay [5], in [6] and in assay [7]. Further, the call in assay [8], in [9], in assay [10], in [11] and in [12] was inactive.

Take `CNCCc1ccccn1`: the efficacy in [1] is -10.7%. The compound was called inactive in assay [2], in assay [3], in assay [4], in [5], in assay [6] and in assay [7]. Moreover, the compound was called inactive in [8], in assay [9], in [10], in [11] and in assay [12].

With `COc1ccccc1OCC(O)CN1CCN(CC(=O)Nc2c(C)cccc2C)CC1` (stereo unspecified), the efficacy in assay [1] is 29.5%. The result in [2], in assay [3], in [4], in assay [5], in assay [6] and in assay [7] was inactive. Moreover, the result in assay [8], in assay [9], in assay [10], in assay [11] and in assay [12] was inactive.

With `CS(=O)(=O)OCCCCOS(C)(=O)=O`, in assay [1], the efficacy was 19.1%. Besides, the compound was classed as inactive in assay [2], in assay [3], in [4], in assay [5], in assay [6] and in assay [7]. For the same compound, the call in assay [8], in [9], in assay [10], in assay [11] and in assay [12] was inactive.

For `CCC1C(=O)OCC1Cc1cncn1C` (stereo unspecified), in assay [1], the efficacy was -25.5%. Also, the compound was classed as inactive in assay [2], in assay [3], in assay [4], in assay [5], in assay [6] and in [7]. For the same compound, the result in assay [8], in assay [9], in assay [10], in [11] and in assay [12] was inactive.

For the compound `O=C(CCCCCCC(=O)Nc1ccccc1)NO`, the efficacy in [1] was -11.4%. The result in assay [2], in [3], in [4], in [5], in assay [6] and in assay [7] was inactive. The result in assay [8], in assay [9], in [10], in assay [11] and in assay [12] was inactive. Further, the Potency in assay [13] was 95.9 nM (active); in assay [14], 481 nM (active).

In the case of `Cn1cnc([N+](=O)[O-])c1Sc1ncnc2nc[nH]c12`, the efficacy in assay [1] was 14.5%. Besides, the compound was classed as inactive in assay [2], in assay [3], in assay [4], in assay [5], in [6] and in assay [7]. For the same compound, the compound was classed as inactive in assay [8], in assay [9], in assay [10], in assay [11] and in assay [12].

In the case of `CCN(CC)CCNC(=O)c1cc(Cl)c(N)cc1OC`, the efficacy in [1] was -12.5%. Moreover, the result in assay [2], in [3], in [4], in [5], in assay [6] and in [7] was inactive. Moreover, the outcome in assay [8], in assay [9], in assay [10], in assay [11] and in assay [12] was inactive.

Take `O=C(c1ccccc1)c1ccc2n1CCC2C(=O)O` (stereo unspecified): the efficacy in [1] is 22%. Further, the result in assay [2], in assay [3], in assay [4], in [5], in assay [6] and in assay [7] was inactive. In addition, the compound was called inactive in assay [8], in assay [9], in assay [10], in [11] and in assay [12].

The values are drawn from PubChem BioAssay (NCATS).
